Compounds with a hit are over-represented: about 3% of the library has one in this group of screens.
PPC-1+TRAIL kill = compounds killing PPC-1 cancer cells with TRAIL present, primary screen, TRAIL potentiator project, ATPLite luminescence, uHTS; PPC-1 cells + TRAIL, ATPLite viability luminescence; cell killing (% activity), % at 4 µM or 5 µM; 220,000 tested, 0.41% active;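 active = cell killing above 50% in the first pass at 4 µM, then a duplicate retest at 5 µM averaging 50% or more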;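 also: plate controls were cells with TRAIL plus DMSO for no effect and medium-only wells lacking cells for full effect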
SENP8 block-1 = human SENP8 protease inhibitors, primary screen, biochemical, fluorescence, Nedd8 protein substrate, uHTS. Sentrin-specific protease 8 (Homo sapiens), Q96LD8. inhibition, % at 20 µM. 360,000 tested, 0.64% active. recombinant SENP8; in the data active = inhibition mostly above about 40%, no sharp cut-off; inactive = mostly below about 27%
Target sequence (Q96LD8 whole entry, looked up): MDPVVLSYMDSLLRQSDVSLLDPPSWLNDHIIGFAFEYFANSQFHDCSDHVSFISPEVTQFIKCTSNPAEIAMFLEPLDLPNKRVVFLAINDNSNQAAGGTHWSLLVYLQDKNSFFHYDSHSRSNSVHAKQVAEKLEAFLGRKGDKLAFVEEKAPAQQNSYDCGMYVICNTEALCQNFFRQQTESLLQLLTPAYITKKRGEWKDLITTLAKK
C8 TRAIL sens = viability loss with TRAIL in NB7+C8 cells, primary screen, TRAIL sensitizer project, cell-based, ATPlite luminescence. inhibition (viability loss, TRAIL sensitization), % at 10 µM. 360,000 tested, 1% active;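 active = compounds causing at least 50% loss of cell viability in the single-dose screen, relative to plate controls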
SENP8 block-2 = SENP8 protease inhibitors, primary screen, biochemical, luminescence; 330,000 tested, 1.2% active; inhibition, % at 10 µM; purified SENP8, Z-RLRGG-aminoluciferin cleavage; in the data active = inhibition above about 50%
SENP6 block = SENP6 protease inhibitors, primary screen, biochemical, luminescence, uHTS | Sentrin-specific protease 6 (Homo sapiens), Q9GZR1 | 330,000 tested, 1.8% active | inhibition, % at 10 µM | Recombinant SENP6 catalytic domain, aminoluciferin luminescence | AID 2599, 2010;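 active = inhibition above about 50% at the single tested dose, limit read from the data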;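 also: plate controls were DMSO wells with enzyme for no effect and DMSO wells lacking enzyme for full effect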
SENP7 inh = SENP7 protease inhibitors, primary screen, biochemical, luminescence, uHTS. recombinant SENP7, Z-RLRGG-aminoluciferin luminescence, 40 min. 330,000 tested, 1.5% active. inhibition, % at 5 µM. Sentrin-specific protease 7 (Homo sapiens), Q9BQF6;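 active = inhibition above about 50% at the single test dose, limit read from the data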;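 also: plate controls were DMSO with enzyme for no effect and no enzyme buffer wells for full effect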
Target sequence (Q9BQF6 706-1050 limits assumed): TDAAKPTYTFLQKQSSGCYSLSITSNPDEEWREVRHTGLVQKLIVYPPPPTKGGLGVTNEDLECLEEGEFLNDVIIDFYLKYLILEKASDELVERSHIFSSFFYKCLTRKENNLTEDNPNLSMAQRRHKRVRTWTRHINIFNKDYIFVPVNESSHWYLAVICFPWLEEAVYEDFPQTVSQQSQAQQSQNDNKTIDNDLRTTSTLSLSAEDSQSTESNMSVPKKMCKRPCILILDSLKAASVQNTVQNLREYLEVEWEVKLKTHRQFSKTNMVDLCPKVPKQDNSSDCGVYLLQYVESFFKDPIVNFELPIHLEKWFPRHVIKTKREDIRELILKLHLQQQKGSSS
PPC1 cytotox = cytotoxicity in PPC-1 cells, confirmation, cytotoxicity control for TRAIL apoptosis potentiator project, cell-based, ATP content luminescence; PPC-1 viability, ATPlite luminescence, overnight; 1,200 tested, 50% active; AID 1447, 2008; shares compounds with PPC-1+TRAIL kill; cytotoxicity, % at 5 µM;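 active = reconfirmed compounds whose average cytotoxicity reaches 50% or more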;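 also: 0% = DMSO-treated cells and 100% = wells holding medium but no cells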
Starred values were filed as active, the others as inactive; . = not tested or not shown.

SMILES	PPC-1+TRAIL kill	SENP8 block-1	C8 TRAIL sens	SENP8 block-2	SENP6 block	SENP7 inh	PPC1 cytotox
CN1C2C=C3C(C#N)=C(N)C(C#N)(C#N)[C@@H](c4cccs4)C3C1CC2 (stereo not given in full)	17	-298	-6	0	1	4	6
CCCOC(=O)/C(=C\c1ccc([N+](=O)[O-])o1)NC(=O)c1ccccc1	12	35	3	-15	-21	-11	.
COc1ccc(-c2cc3nc(C)cc(-c4ccc(OC)cc4)n3n2)cc1	.	-303	5	-4	-18	-14	.
Cc1ccc(-c2c(C)sc(=NC(=O)c3ccco3)n2C)cc1	39	-293	65*	-1	5	-3	36
O=C(Cc1cccs1)Nc1ccc(Cl)cc1	3	18	-6	1	4	7	2
COc1ccc(S(=O)(=O)N2CCN(Cc3c[nH]c4ccccc34)CC2)cc1	11	24	-8	1	15	-1	.
CS(=O)(=O)c1cnc2c(-c3ccc(F)cc3)cnn2c1N	31	-22	36	-7	-5	3	.
Cn1c(O)c(N=NC(=O)c2cc(-c3cccs3)nc3ccccc23)c2ccccc21	24	-8	48	0	-5	8	.
Cc1ccc(C(C(=O)NC2CCCC2)N(Cc2ccc3c(c2)OCO3)C(=O)c2snc(C(N)=O)c2N)cc1 (stereo not given)	17	-386	-3	-2	-2	1	.
CC1(C)Cc2c(cnn2-c2ccccc2)C(NC(=O)CCc2ccc(=O)[nH]n2)C1 (stereo not given)	.	8	-3	-7	9	-7	.
CCC(C)(C)c1ccc(OCCCC[n+]2cccc(C)c2C)c(C(C)(C)CC)c1	62*	19	36	-18	-32	0	58*
COCCn1c(C)cc(/C=C2/SC(=O)N(C(C)C(=O)OC)C2=O)c1C (stereo not given)	53*	-78	63*	-4	-7	-2	44
Cc1cccc(N=C2NN=C(c3ccc4c(c3)OCCO4)CS2)c1	36	-71	29	20	23	-4	33
Cc1onc(-c2c(Cl)cccc2Cl)c1C(=O)c1ccccc1	10	13	6	-7	-41	-1	.
O=C(COC(=O)CN1C(=O)c2ccccc2C1=O)Nc1ccc(S(=O)(=O)N2CCCC2)cc1	13	20	38	5	6	1	16
CCOc1ccc(-c2cc(C(=O)N3CCN(c4ccccn4)CC3)c3ccccc3n2)cc1	81*	-280	89*	-2	-1	3	82*
COc1ccccc1-c1cc(C(=O)N2CCCC2)no1	.	1	8	1	26	15	.
COc1cc(/C=C2/S/C(=N/S(=O)(=O)Cc3ccccc3)NC2=O)c([N+](=O)[O-])cc1OC	6	42*	-4	2	9	6	.
Cc1cc(OCC(=O)NCCN2CCOCC2)cc(C)c1Cl	.	15	-9	-3	-4	-12	.
CC(NC(=O)c1ccccc1Cl)C1COc2ccccc2O1 (stereo not given)	0	8	-7	-5	-17	-1	0
CCC(=O)N1CCC1(C)C(=O)Nc1cnc2ccccc2c1 (stereo not given)	.	26	15	.	.	.	.
COc1ccc(CNC(=O)CN(c2cccc([N+](=O)[O-])c2)S(C)(=O)=O)cc1	14	5	-5	5	7	5	.
COc1ccc(N2CC(C(=O)N[C@@H](C)C(=O)NCCc3ccccc3)CC2=O)cc1 (stereo not given in full)	.	11	-8	2	-7	2	.
CC(=O)N(CN1C(=O)c2ccccc2C1=O)c1ccc2c(c1)oc1ccccc12	-10	13	0	-2	-13	-6	.
COc1nc(Nc2nc3ccccc3c(=O)[nH]2)nc2ccc(C)cc12	51*	6	21	2	-18	7	51*
SMILES	PPC-1+TRAIL kill	SENP8 block-1	C8 TRAIL sens	SENP8 block-2	SENP6 block	SENP7 inh	PPC1 cytotox
Cn1nccc1C(=O)Oc1cccc(/C=N/NC(=O)c2ccccc2O)c1	36	-307	53*	9	23	25	.
Cc1cccc(C(=O)NNC(=O)c2ccc(NS(=O)(=O)c3cccs3)cc2)c1C	.	8	-24	-3	0	0	.
CC(C)(C)c1ccc(-c2nnc(N)s2)cc1	47	-16	71*	-12	-4	-18	48
Cc1ccc(-c2nnc(SCC(=O)Nc3ccccc3F)o2)cc1	76*	-2	72*	-2	-3	0	70*
Cc1cc2ccccn2c1C(=S)NC(=O)c1ccccc1	-1	9	15	2	20	13	.
COCCN1C[C@@H](CO)O[C@@H](n2cnc3c(NC4CC4)ncnc32)C1	.	11	-6	.	.	.	.
S=c1[nH]ncn1/N=C/c1ccc(N2CCOCC2)cc1	62*	-130	51*	-10	-14	-2	64*
CC1Cc2ccccc2N1S(=O)(=O)c1cnc(Cl)c(Cl)c1 (stereo not given)	50	17	-4	-1	-6	-1	45
O=C(CCNS(=O)(=O)c1ccc(Cl)cc1)N1CCN(c2ccccn2)CC1	.	-2	-1	2	-4	8	.
CCCCn1c(N)c(N(C)C(=O)c2ccc(-n3cccn3)cc2)c(=O)[nH]c1=O	.	-5	-1	3	6	10	.
COC(=O)CCC(=O)OC1(C)C(=O)C2=CN(CCCCO)C(c3ccc(OC)cc3)=CC2=C(Br)C1=O (stereo not given)	.	.	.	8	47	13	.
C[C@H](C(=O)O)c1cccc(C(=O)c2ccccc2)c1	.	19	-4	1	-12	6	.
NS(=O)(=O)c1ccc(NC(=O)COC(=O)/C(=C/c2cccs2)c2cccs2)cc1	-2	14	0	6	12	-5	.
O=C1C(Cl)=C(Nc2ccc(O)cc2)C(=O)c2ccccc21	29	41*	89*	11	26	0	30
Cc1cccnc1NC(=O)Nc1ccc(F)cc1	14	8	-19	-21	-2	-8	.
COc1ccc(OC)c(C(=O)COC(=O)COc2ccccc2)c1	.	-83	-10	6	-16	3	.
CCOc1ccc(-c2ccc(SCC(=O)Nc3nnc(CC)s3)nn2)cc1	70*	13	67*	11	8	2	68*
COC(=O)c1cccc(S(=O)(=O)N2CCC(n3nnc4cc(F)ccc43)CC2)c1	10	5	-1	-4	-5	8	24
CC1(C)Cc2nc3sc(C(=O)NCCO)c(N)c3cc2CO1	8	-82	-4	-4	-10	3	8
COc1ccc(-c2ccc(SCC(=O)Nc3nnc(C)s3)nn2)cc1	50*	7	55*	-5	-6	4	50*
